# Publication PMC7819943, “Rice protein-binding microarrays: a tool to detect cis-acting elements near promoter regions in rice”
# The full ranking holds about 68,000 sequences; the median of “fluorescence intensity (a.u.)” is about 9,100, and the highest 2% start at about 16,000. Only a selection was taken, and the highest values are over-represented in it overall.
# Target: OsWRKY34 (Oryza sativa, UniProt Q0JBA9 1-250)
# Assay: protein-binding microarray (RPBM); PBS, 2% BSA, 51.3 ng/ul salmon testes DNA, 50 uM zinc acetate, 200 nM TF, 25 C, 1 h; high values mean tight binding
# Conditions: protein: recombinant; tags: N-terminal polyhistidine and DsRed monomer fusion (pET32a); label: CyDye5-dUTP incorporated in the synthesized complementary strand; 3' TTTTT single-stranded linker to array surface; dsDNA, one strand shown
# Procedure, shortened: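 Transcription factors, each fused N-terminally to a polyhistidine tag and DsRed, were expressed in E. coli BL21-CodonPlus and purified on Ni–NTA. A custom Agilent array was made double-stranded by primer extension with Cy5-dUTP and blocked with 2% BSA. It was incubated with 200 nM protein in PBS, 2% BSA, salmon testes DNA and 50 µM zinc acetate at 25 °C for 1 h, then washed. The binding signal is per-feature fluorescence intensity (arbitrary units) read on an Axon 4000B scanner.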
# Sequence of OsWRKY34 (Q0JBA9 entry or part of it): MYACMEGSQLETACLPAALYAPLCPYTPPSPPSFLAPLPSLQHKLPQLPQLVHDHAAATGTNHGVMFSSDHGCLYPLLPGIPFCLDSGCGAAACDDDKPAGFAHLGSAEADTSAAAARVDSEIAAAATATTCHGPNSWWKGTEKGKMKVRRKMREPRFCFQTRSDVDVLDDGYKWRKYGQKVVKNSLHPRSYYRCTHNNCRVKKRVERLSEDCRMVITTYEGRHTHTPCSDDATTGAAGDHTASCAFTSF
row,Sequence,binding signal
1,GCCGCGGCGGAGCTCCCGTTTCCGTTGCCGTCTCCGGCGCCGGAGTCACCTAGTGCAG,11000 fluorescence intensity (a.u.)
2,GGCTGTTGGGTTTGTGGGCTTGTGCTAGGCGTCCCAGCTACGGAGTCACCTAGTGCAG,17800 fluorescence intensity (a.u.)
3,CTATATATAAACGAGCACATCTCGTCGTCCCTCGCCATTCCGGAGTCACCTAGTGCAG,10400 fluorescence intensity (a.u.)
4,ACCCTCCACCCGCCACCGCCACCGCCGCCTTCGCCGCCGCCGGAGTCACCTAGTGCAG,9250 fluorescence intensity (a.u.)
5,ACGTTGGATTGGTGGTGGACGGGCGCGATGGGTTGGGGTGCGGAGTCACCTAGTGCAG,9930 fluorescence intensity (a.u.)
6,ACTTTATTGTTTTTCTTCTTATTTTATTTCTCTGTTCTTTCGGAGTCACCTAGTGCAG,10300 fluorescence intensity (a.u.)
7,TCTTAAGCGTGTTCATGGGTCTTGTTATGCTCAAGTCAAACGGAGTCACCTAGTGCAG,8950 fluorescence intensity (a.u.)
8,TGTGGTGCGTGCCGCGTGCGGGAGGGCAGGGTGAGGTGAGCGGAGTCACCTAGTGCAG,8810 fluorescence intensity (a.u.)
9,TCATCGCGGGGCGGGGTGTAGCGGGTGCGAAAAGGAGGCGCGGAGTCACCTAGTGCAG,9910 fluorescence intensity (a.u.)
10,GTACTATGTATTGTCCCATCGTTGTATAGGTTGGTTTTTTCGGAGTCACCTAGTGCAG,8240 fluorescence intensity (a.u.)
11,TGCCTGTAGTGGCGGTTGGGGATGCGGATAAGGCGAGGGGCGGAGTCACCTAGTGCAG,14500 fluorescence intensity (a.u.)
12,CTCGCCTCTAGGGTTCCGCCGTTTTCCGCGGCGCGCCACCCGGAGTCACCTAGTGCAG,9410 fluorescence intensity (a.u.)
13,GCAAGGTGTACCCGCAGTTCTCACGGTTACCACCATTTTCCGGAGTCACCTAGTGCAG,8430 fluorescence intensity (a.u.)
14,TTCGCTCACCTCTCGATCGATCGACCTGCCAACATCAACACGGAGTCACCTAGTGCAG,10400 fluorescence intensity (a.u.)
15,AATAGATGACGCCGTTGATTTTTTCTCACATGTTTGACCACGGAGTCACCTAGTGCAG,11700 fluorescence intensity (a.u.)
16,TTTTTAATAGATAACGTCGTTGACTTTTTCTCACATGTTTCGGAGTCACCTAGTGCAG,25600 fluorescence intensity (a.u.)
17,CCATCGCCATTGACACGGACACCTTACCTGTCACAAAGAACGGAGTCACCTAGTGCAG,8160 fluorescence intensity (a.u.)
18,TTTAGCTTAACTTATTACGATTATGGCTGTGTTTAGTTTCCGGAGTCACCTAGTGCAG,9160 fluorescence intensity (a.u.)
19,ACGACGAGGAGGCGGTGGTGGTCGTGCGCGGGGAGGAGTCCGGAGTCACCTAGTGCAG,9310 fluorescence intensity (a.u.)
20,AACTTCTTGCATGTGCCTTTTTTATCATCTGCATATATTTCGGAGTCACCTAGTGCAG,10300 fluorescence intensity (a.u.)
21,ATATATATATATATATATGTGTGTATATATATATATATATCGGAGTCACCTAGTGCAG,8920 fluorescence intensity (a.u.)
22,TGTACAGTTGGTTCTTTTCTTTTTTTTTTTCAGTTGAGTCCGGAGTCACCTAGTGCAG,9330 fluorescence intensity (a.u.)
23,CGGGGAAGGAGAGGGGCGTTAGGGAGGAGGGGCGCACAGACGGAGTCACCTAGTGCAG,16800 fluorescence intensity (a.u.)
24,GTCGGCGCCCATAGTTTTTTTCCGCAAGGGTTTTCTACGTCGGAGTCACCTAGTGCAG,8810 fluorescence intensity (a.u.)
25,TAGTACAATGGGTGCCCTCAACGGAATAAACCGCTATACCCGGAGTCACCTAGTGCAG,37000 fluorescence intensity (a.u.)
26,TGGCCGGAGCTAGGGTGGGTGGGTGGTTGGCCGCACCACCCGGAGTCACCTAGTGCAG,8250 fluorescence intensity (a.u.)
27,GGGATTGGATTGGGTTGGGTTGGATTGGAGAGAGAGAATGCGGAGTCACCTAGTGCAG,31400 fluorescence intensity (a.u.)

row,Sequence,binding signal
1,CTGCTGCCGCCGCCTCCTGGCCGCCGCCGCGGCGAGCGCGCGGAGTCACCTAGTGCAG,8280 fluorescence intensity (a.u.)
2,TTCACCCACGTTTCTGCCCAACCCTCTCACCCTAGCTTAGCGGAGTCACCTAGTGCAG,10800 fluorescence intensity (a.u.)
3,CCTACACACGAAACCTCCGCGCCTCATCCGGGCTTCGCGACGGAGTCACCTAGTGCAG,10600 fluorescence intensity (a.u.)
4,ATGGTGGTTCTAATTCTGTTGGTTGACTGCTCTCTGAAATCGGAGTCACCTAGTGCAG,13300 fluorescence intensity (a.u.)
5,CCGCCGCCGTTCCGTTTTTTCTCTCTCGCGCCGCCGCCAGCGGAGTCACCTAGTGCAG,17300 fluorescence intensity (a.u.)
6,ACCCGCCGTCGCTCTCCAACGCGCTCGTCGCGGCGTTCAACGGAGTCACCTAGTGCAG,8970 fluorescence intensity (a.u.)
7,ACTCTCTCCGTCCTTAAATATTTGACGCCGTTGACTTTTTCGGAGTCACCTAGTGCAG,30600 fluorescence intensity (a.u.)
8,GGCCTCTCAACTGACCCGTCTGCGAAATATGTTTATTTTCCGGAGTCACCTAGTGCAG,8060 fluorescence intensity (a.u.)
9,CTCGCTAGCCCTCTGAACCTTGCAGTTTGTTGTTTGCACCCGGAGTCACCTAGTGCAG,13600 fluorescence intensity (a.u.)
10,ACGGCCTAGTTTTGGTTGAAGTTTTTGGTAGGGGTTAGTTCGGAGTCACCTAGTGCAG,12300 fluorescence intensity (a.u.)
11,CTCTCTGTGTGTGTGTTTGCTTTCTTGGGCTGTATCGACTCGGAGTCACCTAGTGCAG,11800 fluorescence intensity (a.u.)
12,CATCCGTTTCAAAATGTTTGACACCGTTGACTTTTTAGCACGGAGTCACCTAGTGCAG,26200 fluorescence intensity (a.u.)
13,GGGAGGGGCGGCCCAGCGGCAGCGGAGGGGAGGGAGGATGCGGAGTCACCTAGTGCAG,8640 fluorescence intensity (a.u.)
14,TTTAGGGGTGTTTGGTTGAGGGGTGAGTGGGATGGGTTGGCGGAGTCACCTAGTGCAG,10300 fluorescence intensity (a.u.)
15,TGCACTTCTCCACTTCACTCCTCGTCTCTTGCCGTCTTTTCGGAGTCACCTAGTGCAG,13200 fluorescence intensity (a.u.)
16,GCGGGACTTGCAGATCCGAGCGGGCGGGGCGGGGCGGGTTCGGAGTCACCTAGTGCAG,22000 fluorescence intensity (a.u.)
17,CTCTGTAATATATCATTATGACTGCTAATTCGTCTATTTTCGGAGTCACCTAGTGCAG,8080 fluorescence intensity (a.u.)
18,CACTCCACCATTGTCATCTTTACTATCGGTAATTGTTGATCGGAGTCACCTAGTGCAG,8440 fluorescence intensity (a.u.)
19,TGACAGCGGTAGATGTGGGTGGTGGTGGGAGGGGAGGATGCGGAGTCACCTAGTGCAG,16200 fluorescence intensity (a.u.)
20,AATACTCCCTCCGTTTCGAAATATTTGACGCCGTTGACTTCGGAGTCACCTAGTGCAG,12400 fluorescence intensity (a.u.)
21,TGAAAGGGGTTGATGTGTGGTGAAGGGTAGGTAATTTGTACGGAGTCACCTAGTGCAG,10700 fluorescence intensity (a.u.)
22,TCGGTGGGTGCCGGGCGGAGCGGTTTTTGAGGGAGGGGTCCGGAGTCACCTAGTGCAG,17600 fluorescence intensity (a.u.)
23,AAACCATGCGGCGCACGAGCCACTCGCACTCGCACTCGCACGGAGTCACCTAGTGCAG,9360 fluorescence intensity (a.u.)
24,TGGGTCTCTTGGGGTCGGTGGGGCGGTCGTCGTCCGTGCCCGGAGTCACCTAGTGCAG,11400 fluorescence intensity (a.u.)
25,TATATATATATATATATATATATATATATATATGGAGTATCGGAGTCACCTAGTGCAG,24600 fluorescence intensity (a.u.)
26,CTCTTGGCGATTTGCGGAAGTTGTTGTTGTCCCCTTGCTCCGGAGTCACCTAGTGCAG,8060 fluorescence intensity (a.u.)
27,TTGACAATGGTTGGGGTGGTGGTGGTGTTCGCGGTGATGACGGAGTCACCTAGTGCAG,31700 fluorescence intensity (a.u.)
